YopH inh: inhibitors of Yersinia enterocolitica YopH tyrosine phosphatase. fluorescence Ex485/Em525. inhibition, % (concentration not given with the values). actives 0.16% (n = 140,000). AID 898; in the data active = inhibition above about 50%
An asterisk follows results filed as active. Only a selection was taken, and hits are over-represented in it overall.

How did COc1ccc(NC(=O)c2cccs2)c([N+](=O)[O-])c1 do in these assays?
YopH inh: -25.6

Results for Cn1c(C(C(=O)NCC2CCCO2)N(C(=O)Cn2nnc3ccccc32)C2CCCCC2)nc2ccccc21 (stereo not drawn) ?
YopH inh: -0.5

How did O=C1NCCCC2c3c(cc(Br)c(O)c3Br)OC12N1CCOCC1 (stereo not drawn) do in these assays?
YopH inh: -50.8

What do the screens show for `CCOC(=O)Cn1nc(-c2ccccc2)nc1-c1ccccc1`?
YopH inh: -8.8

How did COc1ccccc1Nc1nc(N)nc(CN2CCCCCC2)n1 do in these assays?
YopH inh: 2.4

Results for O=C(NCc1ccco1)C1CCCN(S(=O)(=O)c2cccc3nsnc23)C1 (stereo not drawn) ?
YopH inh: -30.9

How did Cc1ccc(C)c(NS(=O)(=O)c2ccc3c(c2)Cc2cc(S(=O)(=O)Nc4cc(C)ccc4C)ccc2-3)c1 do in these assays?
YopH inh: -23.4

What do the screens show for `CC(C)(C)C(=O)NCCc1nc2ccccc2n1CC(=O)c1ccccc1`?
YopH inh: -36.3

What do the screens show for `c1ccc(-c2csc3ncnc(NCC4COc5ccccc5O4)c23)cc1` (stereo not drawn)?
YopH inh: -18.0

How did O=C1C(Cl)=C(Nc2ccccc2)C(=O)c2ccccc21 do in these assays?
YopH inh: -19.0

What do the screens show for `O=C1C2=C(c3ccccc31)[N+](=O)[C@@H]1CCCC[C@@H]1N2[O-]`?
YopH inh: 58.6*

How did O=C(/C=C/c1ccccc1)NCCSCc1ccccc1Cl do in these assays?
YopH inh: -7.0

Results for O=C(NCCc1ccccn1)c1ccc(S(=O)(=O)N2CCCCCC2)cc1 ?
YopH inh: -42.3

Results for CCOP(=O)(OCC)C(NC(=O)Nc1ccc(Cl)cc1)c1ccccc1 (stereo not drawn) ?
YopH inh: -11.6

Results for O=C1OCCC1NC1=NCCC1 (stereo not drawn) ?
YopH inh: -37.2

Results for Cc1cc(C(F)F)n2nc(C(=O)Nc3sc4c(c3C#N)CCC(C)C4)nc2n1 (stereo not drawn) ?
YopH inh: -11.8

What do the screens show for `O=c1oc2ccccc2c(O)c1CN1CCCCC1`?
YopH inh: -28.9

What do the screens show for `Cc1cc(C)nc(NC(=NCCc2c[nH]c3ccccc23)NC(=O)Nc2ccc(Cl)c(Cl)c2)n1`?
YopH inh: -11.4

How did CC1(C)CC(=O)C=C(Nc2cccc(O)c2)C1 do in these assays?
YopH inh: -41.9

Results for Nc1nc(N2CCOCC2)cc(=O)[nH]1 ?
YopH inh: -1.2

Results for COc1ccc(Cc2nccc3cc(OC)c(OC)cc23)cc1OC ?
YopH inh: 66.8*

How did COc1ccc2c(C)cc(=O)[nH]c2c1 do in these assays?
YopH inh: -14.3

What do the screens show for `O=S(=O)(Nn1cnnc1)c1ccccc1`?
YopH inh: -14.1

Results for CCn1nc(-c2ccccc2)nc2c(=O)n(C)c(=O)nc1-2 ?
YopH inh: 101.5*

How did CCOC(=O)COc1cc(=O)n(CC)c2ccccc12 do in these assays?
YopH inh: 51.9*

Results for COc1cc(NC(=O)c2ccc3c(c2)OCO3)c2ncccc2c1 ?
YopH inh: -31.8

Results for COc1cc(NC(=O)c2ccccc2)cc(OC)c1 ?
YopH inh: -20.2

What do the screens show for `CCCCC(=O)Nc1ccc(NC(=O)CC)cc1OC`?
YopH inh: -71.9

What do the screens show for `COc1ccc(C(=O)/C=C/c2ccc(N3CCCCC3)c([N+](=O)[O-])c2)cc1`?
YopH inh: -20.2

What do the screens show for `O=C1c2ccccc2C(=O)c2c1ccc1c(=O)n(C3CCCCC3)[nH]c21`?
YopH inh: -20.9

What do the screens show for `O=C(NCc1ccco1)C1CCCN(S(=O)(=O)Cc2ccccc2)C1` (stereo not drawn)?
YopH inh: -23.8

What do the screens show for `Cc1ccc(S(=O)(=O)N2CCc3ccccc3C2CN2C(=O)c3ccccc3C2=O)cc1` (stereo not drawn)?
YopH inh: 2.1

How did O=C1CC(N(O)c2ccccc2)C(=O)N1c1cc(Cl)cc(Cl)c1 (stereo not drawn) do in these assays?
YopH inh: -28.9

How did COc1cc(NCCCCCCCN)c2ncccc2c1 do in these assays?
YopH inh: 52.5*

Results for O=C(Nc1ccccc1Cl)N1CCN(c2ccccn2)CC1 ?
YopH inh: 19.1

Results for CC1CCN(C2=C(NS(=O)(=O)c3ccc(Cl)cc3)C(=O)c3ccccc3C2=O)CC1 ?
YopH inh: -0.5

What do the screens show for `CCOC(=O)C(C(C)=O)=C1SC2CS(=O)(=O)CC2S1` (stereo not drawn)?
YopH inh: -36.2

How did O=C1C2=C(c3ccccc31)[N+](=O)C1CCCCC1N2[O-] (stereo not drawn) do in these assays?
YopH inh: 14.5

How did CC(C)C(OC(=O)C1=Cc2ccccc2OC1)C(=O)NC1CCCC1 (stereo not drawn) do in these assays?
YopH inh: -14.0

What do the screens show for `COc1ccc2c(c1OC)C(=O)OC2C1c2c(cc3c(c2OC)OCO3)CCN1C` (stereo not drawn)?
YopH inh: -19.6

Results for CCOC(=O)c1c2c(n(C)c1C)C(=O)C(=O)c1ccc(Br)cc1-2 ?
YopH inh: 88.5*

Results for COc1cccc(/C=N\NC(=O)C2C(=O)NCC2c2ccccc2)c1O (stereo not drawn) ?
YopH inh: -43.5

What do the screens show for `COCCCNC(=O)CCCC(=O)NCCCOC`?
YopH inh: 54.8*

What do the screens show for `O=C(O[C@@H]1OC2COC(=O)c3cc(O)c(O)c(O)c3-c3c(cc(O)c(O)c3O)C(=O)O[C@@H]([C@H]1O)[C@@H]2O)c1cc(O)c(O)c(O)c1`?
YopH inh: 54.1*

Results for Cn1c(=O)c2c(O)cc(=O)[nH]c2n(-c2ccccc2)c1=O ?
YopH inh: -51.1

What do the screens show for `Cc1cc(=O)oc2ccc(OC(=O)CN3C(=O)c4cccc([N+](=O)[O-])c4C3=O)cc12`?
YopH inh: 48.5

How did COCCCNC(=O)CCSc1ccc(Cl)cc1 do in these assays?
YopH inh: -1.4

What do the screens show for `CCN(CC)c1ccc(C=Nc2cc(C)ccc2C)c(O)c1`?
YopH inh: -31.6

Results for Cc1ccc(/C=C/C(=O)Nc2ccc(N(C)C)cc2)o1 ?
YopH inh: -10.7

Results for CCN1CCN(C(=O)COc2cc(=O)n(CC)c3ccccc23)CC1 ?
YopH inh: -29.9

Results for CCC(=O)Oc1ccc2oc(=O)cc(C)c2c1 ?
YopH inh: 40.1

How did Cc1nc2sc(C(c3cccs3)N3CCOCC3)c(O)n2n1 (stereo not drawn) do in these assays?
YopH inh: -27.1

What do the screens show for `COCCCNC(=O)CCCOc1ccccc1`?
YopH inh: -15.8

What do the screens show for `CN1CCc2c(sc3c2C(=O)NC(c2ccco2)N3)C1` (stereo not drawn)?
YopH inh: -31.1

How did COc1ccc(Cc2n[nH]c(=O)c3ccccc23)cc1OC do in these assays?
YopH inh: -3.2

How did O=C1NCCCC2c3cc(O)c4ccccc4c3OC12N1CCCCC1 (stereo not drawn) do in these assays?
YopH inh: 74.5*

How did Cc1ccc(NC2=C(N3CCCCC3)C(=O)c3ccccc3C2=O)cc1 do in these assays?
YopH inh: 75.6*

Results for CCOC(=O)N/N=C/c1ccc(N(CC)CC)cc1O ?
YopH inh: -25.5

What do the screens show for `COc1cccc(OC)c1C(=O)Nc1ccccc1N1CCCC1`?
YopH inh: -3.6

Results for CCOC(=O)N1CCN(C(=O)COc2cccc3c2CCN(Cc2ccccc2C)C3=O)CC1 ?
YopH inh: 5.1

What do the screens show for `CC(=O)c1cccc(OCC(O)CN2CC=C(c3ccccc3)CC2)c1` (stereo not drawn)?
YopH inh: -18.5

Results for Cc1cc2c(nn1)CCC/C2=N\O ?
YopH inh: -100.6
